Test results published in PubChem BioAssay AID1159580 (chemical genetic matrix, 2015).
“And” between values parts separate entries of the source, which are not always exact repeats. Equal entries are not always repeated. Hit rate of the full screen: of about 5,500 compounds, about 2,000 (36%) were called active. Another 18% or so got no clear call; they are omitted. The list shows a part of the results. A number with no mark means an inactive call. No stated cut-off is given here; in the data, active means normalized growth mostly below about 0.91 (no sharp cut-off); inconclusive means no clear call, values can overlap the other calls; inactive means mostly above about 0.92.

Assay: chemical genetic growth profiling, strain panel (AID 1159580);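 further: tested at 20 µM; growth read once vehicle control cultures reached saturation at 30 °C; 1 = growth at the plate median or of vehicle wells; lower values mean less growth of the strain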
Conditions: S. cerevisiae deletion strains, growth OD

In the case of `C#CCCCCCCCCCCCC(O)CC(O)COC(C)=O` (stereo unspecified), the normalized growth (locus YAL013W, strain DEP1, active compounds read low) is reported as 0.98, the normalized growth (locus YAL021C, strain ccr4, active compounds read low) is reported as 0.766 (active) and the normalized growth (locus YAL026C, strain drs2, active compounds read low) is reported as 0.906 (active). The normalized growth (locus YAL030W, strain snc1, active compounds read low) was 0.526 (active), the normalized growth (locus YBL061C, strain skt5, active compounds read low) was 0.841 (active) and the normalized growth (locus YBR009C, strain hhf1, active compounds read low) was 0.263 (active). For the same compound, the normalized growth (locus YBR021W, strain FUR4, active compounds read low) was 0.925, the normalized growth (locus YBR023C, strain chs3, active compounds read low) was 0.756 (active) and the normalized growth (locus YBR171W, strain sec66, active compounds read low) was 0.962. For the same compound, the normalized growth (locus YBR229C, strain ROT2, active compounds read low) was 0.982, the normalized growth (locus YBR231C, strain swc5, active compounds read low) was 0.962 and the normalized growth (locus YBR279W, strain paf1, active compounds read low) was 0.87 (active). For the same compound, the normalized growth (locus YCL011C, strain gbp2, active compounds read low) was 0.32 (active), the normalized growth (locus YCL016C, strain dcc1, active compounds read low) was 0.805 (active) and the normalized growth (locus YCL029C, strain bik1, active compounds read low) was 0.954. The normalized growth (locus YCL069W, strain vba3, active compounds read low) was 0.852 (active), the normalized growth (locus YCR088W, strain abp1, active compounds read low) was 0.947 and the normalized growth (locus YDL005C, strain med2, active compounds read low) was 0.103 (active). It also gave a normalized growth (locus YDL035C, strain GPR1, active compounds read low) of 0.908, a normalized growth (locus YDL040C, strain nat1, active compounds read low) of 0.973 and a normalized growth (locus YDL074C, strain BRE1, active compounds read low) of 0.857. For the same compound, the normalized growth (locus YDL101C, strain DUN1, active compounds read low) was 0.975, the normalized growth (locus YDL134C, strain PPH21, active compounds read low) was 0.972 and the normalized growth (locus YDL185W, strain tfp1, active compounds read low) was 0.963. For the same compound, the normalized growth (locus YDL192W, strain arf1, active compounds read low) was 0.928, the normalized growth (locus YDR001C, strain nth1, active compounds read low) was 0.999 and the normalized growth (locus YDR069C, strain doa4, active compounds read low) was 1.02. The normalized growth (locus YDR101C, strain arx1, active compounds read low) was 0.916 (active), the normalized growth (locus YDR137W, strain rgp1, active compounds read low) was 0.63 (active) and the normalized growth (locus YDR150W, strain NUM1, active compounds read low) was 0.992. For the same compound, the normalized growth (locus YDR159W, strain sac3, active compounds read low) was 0.289 (active), the normalized growth (locus YDR162C, strain NBP2, active compounds read low) was 0.945 and the normalized growth (locus YDR195W, strain ref2) was 0.482 (active). The normalized growth (locus YDR297W, strain sur2, active compounds read low) was 0.571 (active), the normalized growth (locus YDR318W, strain mcm21, active compounds read low) was 0.889 (active) and the normalized growth (locus YDR334W, strain swr1, active compounds read low) was 1.04. For the same compound, the normalized growth (locus YDR335W, strain msn5, active compounds read low) was 0.913 (active), the normalized growth (locus YDR388W, active compounds read low) was 0.967 and the normalized growth (locus YDR392W, strain spt3, active compounds read low) was 0.21 (active). For the same compound, the normalized growth (locus YDR502C, strain sam2, active compounds read low) was 0.923, the normalized growth (locus YEL003W, strain gim4, active compounds read low) was 0.376 (active) and the normalized growth (locus YEL037C, strain rad23, active compounds read low) was 0.997. The normalized growth (locus YEL061C, strain CIN8 (second series), active compounds read low) was 0.872 (active), the normalized growth (locus YEL061C, strain CIN8, active compounds read low) was 0.989 and the normalized growth (locus YER015W, strain faa2, active compounds read low) was 0.714 (active). The normalized growth (locus YER016W, strain bim1, active compounds read low) was 0.861 (active), the normalized growth (locus YER110C, active compounds read low) was 0.965 and the normalized growth (locus YER111C, strain swi4, active compounds read low) was 0.927. For the same compound, the normalized growth (locus YER155C, strain BEM2 (second series), active compounds read low) was 0.461 (active), the normalized growth (locus YER155C, strain BEM2, active compounds read low) was 0.988 and the normalized growth (locus YER167W, strain BCK2, active compounds read low) was 0.953. For the same compound, the normalized growth (locus YFR010W, strain ubp6, active compounds read low) was 1.03, the normalized growth (locus YGL078C, strain dbp3, active compounds read low) was 0.881 (active) and the normalized growth (locus YGL086W, strain mad1, active compounds read low) was 0.91 (active). The normalized growth (locus YGL167C, strain pmr1, active compounds read low) was 0.939, the normalized growth (locus YGL173C, strain kem1, active compounds read low) was 0.539 (active) and the normalized growth (locus YGL227W, strain vid30, active compounds read low) was 0.72 (active). For the same compound, the normalized growth (locus YGL240W, strain doc1, active compounds read low) was 0.727 (active), the normalized growth (locus YGL248W, strain PDE1, active compounds read low) was 0.976 and the normalized growth (locus YGL253W, strain hxk2, active compounds read low) was 0.788 (active). It also gave a normalized growth (locus YGR078C, strain PAC10, active compounds read low) of 0.905, a normalized growth (locus YGR135W, strain pre9, active compounds read low) of 0.918 and a normalized growth (locus YGR229C, strain SMI1, active compounds read low) of 0.954. The normalized growth (locus YGR252W, strain gcn5, active compounds read low) was 0.831, the normalized growth (locus YHR013C, strain ard1, active compounds read low) was 1.13 and the normalized growth (locus YHR027C, strain rpn1, active compounds read low) was 0.82 (active). The normalized growth (locus YHR030C, strain SLT2, active compounds read low) was 0.98 and 0.998, the normalized growth (locus YHR079C, strain IRE1 (second series), active compounds read low) was 0.942 and the normalized growth (locus YHR079C, strain IRE1, active compounds read low) was 0.969. For the same compound, the normalized growth (locus YHR094C, strain hxt1, active compounds read low) was 0.97, the normalized growth (locus YHR129C, strain ARP1, active compounds read low) was 0.978 and the normalized growth (locus YHR142W, strain chs7, active compounds read low) was 0.624 (active). The normalized growth (locus YHR200W, strain rpn10, active compounds read low) was 0.945, the normalized growth (locus YIL066C, strain RNR3, active compounds read low) was 0.885 and the normalized growth (locus YIL073C, strain SPO22, active compounds read low) was 0.917. For the same compound, the normalized growth (locus YIL125W, strain kgd1, active compounds read low) was 0.965, the normalized growth (locus YIR030C, strain dcg1, active compounds read low) was 0.962 and the normalized growth (locus YJL092W, strain hpr5, active compounds read low) was 0.963. The normalized growth (locus YJL095W, strain BCK1 (second series), active compounds read low) was 0.216 (active), the normalized growth (locus YJL095W, strain BCK1, active compounds read low) was 0.935 and 1 and the normalized growth (locus YJL115W, strain asf1, active compounds read low) was 0.975. The normalized growth (locus YJL129C, strain trk1, active compounds read low) was 0.213 (active), the normalized growth (locus YJL134W, strain LCB3, active compounds read low) was 0.997 and the normalized growth (locus YJL154C, strain vps35, active compounds read low) was 1.01. The normalized growth (locus YJL164C, strain tpk1, active compounds read low) was 0.258 (active), the normalized growth (locus YJL166W, strain qcr8, active compounds read low) was 0.283 (active) and the normalized growth (locus YJL168C, strain set2, active compounds read low) was 0.966. For the same compound, the normalized growth (locus YJL187C, strain SWE1 (second series), active compounds read low) was 0.954, the normalized growth (locus YJR043C, strain POL32, active compounds read low) was 0.897 and the normalized growth (locus YJR066W, strain TOR1, active compounds read low) was 0.957. The normalized growth (locus YJR075W, strain HOC1, active compounds read low) was 0.947.
